We go through 28 compounds from PubChem BioAssay (NCATS).

Test [1] addresses Cytochrome P450 2D6 (Homo sapiens) (UniProt P10635). As to the kind of experiment: Cytochrome P450 family 2 subfamily D member 6 (CYP2D6) small molecule antagonists: luciferase biochemical (cell-free) qHTS assay (AID 1645840). Further: nearly all actives have a fitted effect of over 55% in size. Further: potency means the concentration at half of the fitted maximal effect. The gist of the method: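 P450-Glo CYP2D6 system: proluciferin substrate converted by enzyme to luciferin, read by luminescence proportional to activity. Enzyme-substrate mix with compound 10 min at room temperature, then NADPH regeneration 1 h before detection reagent.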
On the technique in general: qHTS replaces the single test concentration by a dilution series.

The target of test [2] is Cytochrome P450 3A4 (Homo sapiens) (UniProt P08684). Put plainly: Cytochrome P450 family 3 subfamily A member 4 (CYP3A4) small molecule antagonists: luciferase qHTS assay (AID 1645841). Further: nearly all actives have a fitted effect of over 45% in size. Further: potency means the concentration at half of the fitted maximal effect. The gist of the method:
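Luminescent CYP3A4 activity readout: compounds plus enzyme-substrate mix 10 min at room temperature, reaction started with NADPH regenerating system for 1 h, stopped with detection reagent, read after 20 min. Ketoconazole served as control.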

Test [3] deals with N-terminal Xaa-Pro-Lys N-methyltransferase 1 (Homo sapiens) (UniProt Q9BV86). Put plainly: Confirmatory qHTS for Inhibitors of N-terminal methyltransferase 1 (NTMT1): MTaseGlo Assay (AID 1645874; active means well fitted curve in the direction sought with a large enough effect; an effect the other way counts as inactive or inconclusive; further: nearly all actives have a fitted effect of over 65% in size; further: potency means the concentration at half of the fitted maximal effect). The gist of the method: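 Enzyme mix (125 nM NTMT1, 100 uM SAM) + compound, 15 min RT; + 1 uM SPKRIA, 30 min RT, dark; MTase-Glo reagent 30 min, detection solution 30 min; luminescence. % inhibition vs no-enzyme/DMSO controls, 4-parameter Hill fit.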
N-terminal Xaa-Pro-Lys N-methyltransferase 1 (Homo sapiens), sequence (Q9BV86 whole entry, looked up): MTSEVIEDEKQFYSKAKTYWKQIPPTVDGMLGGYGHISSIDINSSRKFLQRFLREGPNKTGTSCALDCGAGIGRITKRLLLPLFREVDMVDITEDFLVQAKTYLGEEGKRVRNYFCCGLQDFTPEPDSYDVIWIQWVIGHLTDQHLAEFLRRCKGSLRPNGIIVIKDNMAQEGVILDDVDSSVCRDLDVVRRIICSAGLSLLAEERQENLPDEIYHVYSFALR

Test [4] is described as follows: Primary qHTS for inhibitors of nuclear receptor binding SET domain protein 2 (NSD2) in an isogenic RCH-ACV NSD2 p.E1099K mutant (9B) (AID 1645876; active means well fitted curve in the direction sought with a large enough effect; an effect the other way counts as inactive or inconclusive; further: nearly all actives have a fitted effect of over 70% in size; further: potency means the concentration at half of the fitted maximal effect).
Test [5] can be described thus: Primary qHTS for inhibitors of nuclear receptor binding SET domain protein 2 (NSD2) in an RCH-ACV wild type WT cells (2C) (AID 1645877; active means well fitted curve in the direction sought with a large enough effect; an effect the other way counts as inactive or inconclusive; further: nearly all actives have a fitted effect of over 70% in size; further: potency means the concentration at half of the fitted maximal effect).
The target of test [6] is Cytochrome P450 2C9 (Homo sapiens) (UniProt P11712). Put plainly: Cytochrome P450 family 2 subfamily C member 9 (CYP2C9) small molecule antagonists: luciferase biochemical (cell-free) qHTS assay (AID 1645842). Further: nearly all actives have a fitted effect of over 55% in size. Further: potency means the concentration at half of the fitted maximal effect. Put shortly: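 P450-Glo CYP2C9 system: proluciferin substrate with enzyme in mix containing 0.4% BSA, 10 min at room temperature, then NADPH regeneration solution added and incubated 1 h at 37C. Detection reagent stopped reaction; luminescence read after 20 min as RLU.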
Cytochrome P450 2C9 (Homo sapiens), sequence (P11712 whole entry, looked up): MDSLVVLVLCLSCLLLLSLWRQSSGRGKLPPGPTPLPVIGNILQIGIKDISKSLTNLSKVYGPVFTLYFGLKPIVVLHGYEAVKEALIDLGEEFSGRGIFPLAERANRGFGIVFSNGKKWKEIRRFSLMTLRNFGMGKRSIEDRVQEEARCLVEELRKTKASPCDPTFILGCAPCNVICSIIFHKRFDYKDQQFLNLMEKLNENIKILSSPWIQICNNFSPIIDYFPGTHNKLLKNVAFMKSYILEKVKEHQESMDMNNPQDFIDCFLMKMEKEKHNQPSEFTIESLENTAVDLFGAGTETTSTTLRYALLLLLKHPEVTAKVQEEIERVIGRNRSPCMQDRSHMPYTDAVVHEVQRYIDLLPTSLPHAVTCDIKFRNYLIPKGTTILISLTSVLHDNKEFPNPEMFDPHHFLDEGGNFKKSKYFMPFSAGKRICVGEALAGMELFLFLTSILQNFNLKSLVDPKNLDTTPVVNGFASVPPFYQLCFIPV

Test [7] is described as follows: A High-Content qHTS Against Drug Library for the Identification of Small Molecules that Inhibit DYT1 Early Onset Primary Dystonia-Associated Cell Pathology (AID 1645839; calls by dose curve; further: series mostly up to about 46 µM). The gist of the method: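 High-content imaging quantified EGFP-TorsinA mislocalization in HEK293-derived cells inducibly expressing DYT1 mutant torsinA, after 48 h exposure to compound given together with tetracycline induction. Cell count served as a toxicity channel alongside %pathology.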

The nature of test [8]: Counterscreen qHTS for small molecule stabilizers of the endoplasmic reticulum resident proteome: GLuc-NoTag assay (AID 1508627; active means well fitted curve in the direction sought with a large enough effect; an effect the other way counts as inactive or inconclusive; further: potency means the concentration at half of the fitted maximal effect). As to conditions: Gaussia luciferase NoTag secretion counterscreen, luminescence; thapsigargin 100 nM for final 4 h. The gist of the method: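 Counterscreen line: SH-SY5Y-GLuc-NoTag cells, treated with compound 19 hr before a 4 hr, 100 nM thapsigargin calcium depletion. Secreted Gaussia luciferase in the medium was measured by luminescence after coelenterazine was added (0.07x final), with cells unlysed.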

Test [9] can be described thus: Confirmatory qHTS for small molecule stabilizers of the endoplasmic reticulum resident proteome: Secreted ER Calcium Modulated Protein (SERCaMP) assay (AID 1508628; active means well fitted curve in the direction sought with a large enough effect; an effect the other way counts as inactive or inconclusive;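 further: SH-SY5Y cells given compound 16 h then thapsigargin 100 nM for 4 h; series mostly up to about 76 µM; nearly all actives have a fitted effect of over 40% in size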). Put shortly:
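GLuc-SERCaMP-expressing SH-SY5Y cells, pretreated 16 h with compound, are challenged with thapsigargin to empty ER calcium stores; after 4 h, coelenterazine is added directly to the medium and luminescence is imaged.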

Test [10] is described as follows: Cell Viability qHTS for small molecule stabilizers of the endoplasmic reticulum resident proteome (AID 1508629; active means well fitted curve in the direction sought with a large enough effect; an effect the other way counts as inactive or inconclusive;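 further: potency means the concentration at half of the fitted maximal effect; compound exposure about 46 h in total before the viability read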). As to conditions: cell viability counter-screen, 100 nM thapsigargin for final 4 h.

Where “and” joins values, the source holds several entries; their conditions need not be identical. Identical values can stand only once. Inconclusive results are not listed. Where a structure was tested more than once in an assay, its records may differ in their call. Calls of active or inactive are those of the source. Unless noted, the call rests on the fitted dose curve; in most records, active means well fitted curve in the direction sought with a large enough effect in the repeat runs; inconclusive means weak or mixed curves; inactive means no such curve, though single readings can be large; an effect the other way counts as inactive or inconclusive.

Cytochrome P450 2D6 (Homo sapiens), sequence (P10635 whole entry, looked up): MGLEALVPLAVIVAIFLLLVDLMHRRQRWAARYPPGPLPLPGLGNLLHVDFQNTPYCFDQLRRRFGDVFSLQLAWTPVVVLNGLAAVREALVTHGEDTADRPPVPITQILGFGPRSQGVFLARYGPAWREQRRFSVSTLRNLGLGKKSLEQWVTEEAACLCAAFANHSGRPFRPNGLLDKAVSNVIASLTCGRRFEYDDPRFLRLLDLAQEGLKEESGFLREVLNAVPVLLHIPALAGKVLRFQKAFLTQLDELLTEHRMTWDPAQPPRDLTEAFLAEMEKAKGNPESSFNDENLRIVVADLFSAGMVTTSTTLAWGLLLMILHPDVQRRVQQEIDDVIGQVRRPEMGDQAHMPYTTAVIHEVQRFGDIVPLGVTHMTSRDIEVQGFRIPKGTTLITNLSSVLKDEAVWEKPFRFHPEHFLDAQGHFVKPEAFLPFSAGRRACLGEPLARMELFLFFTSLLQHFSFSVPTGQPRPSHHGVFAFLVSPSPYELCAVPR
Cytochrome P450 3A4 (Homo sapiens), sequence (P08684 whole entry, looked up): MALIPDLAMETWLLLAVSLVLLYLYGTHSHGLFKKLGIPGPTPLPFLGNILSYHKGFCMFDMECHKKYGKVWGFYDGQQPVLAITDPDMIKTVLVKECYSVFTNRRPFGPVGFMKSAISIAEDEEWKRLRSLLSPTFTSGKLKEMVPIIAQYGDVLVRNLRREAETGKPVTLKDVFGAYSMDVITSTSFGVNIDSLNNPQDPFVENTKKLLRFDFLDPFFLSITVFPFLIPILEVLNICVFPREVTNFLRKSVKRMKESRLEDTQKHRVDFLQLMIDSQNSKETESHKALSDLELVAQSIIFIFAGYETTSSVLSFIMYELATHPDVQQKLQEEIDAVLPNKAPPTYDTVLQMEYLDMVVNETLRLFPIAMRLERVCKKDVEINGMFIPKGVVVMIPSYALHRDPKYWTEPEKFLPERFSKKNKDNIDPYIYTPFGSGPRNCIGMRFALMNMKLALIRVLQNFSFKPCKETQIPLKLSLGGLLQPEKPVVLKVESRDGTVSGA

With `COc1cc2c(Nc3ccc(Cl)c(Cl)c3F)ncnc2cc1OCC1C[C@@H]2CN(C)C[C@@H]2C1` (some centres undefined), the Potency was 16.9 µM (active) in test [1]; 15.1 µM (active) in test [3]; 2.95 µM (active) in [4]; 2.63 µM (active) and 1.86 µM (active) in [5]. Further, the Potency result in test [2] is “inactive”.
`O=C(O)CCC(=O)C(=O)O`: the Potency entry in test [1] and in [6] was “inactive” each time.
In the case of `COc1c(C)c(C(=O)c2ccc(N)c(C(=O)O)c2)n2ccccc12`, the Potency result in [1], in test [3] and in [4] was “inactive” each time. In test [6], the Potency was 12 µM (active) and 10.7 µM (active).
`CCOc1ccc(C(Nc2ccccn2)c2ccc3ccc(C)nc3c2O)cc1C` (centres undefined): the Potency entry in [1] is “inactive”. Further, the Potency in [6] was 4.77 µM (active).
As to `CC(C)N=c1cc2n(-c3ccc(Cl)cc3)c3ccccc3nc-2cc1Nc1ccc(Cl)cc1`, the Potency in [1] was 1.34 µM (active).
On to `CC(=O)OC(C)OC(=O)C(C)c1ccc(-c2ccccc2)c(F)c1` (centres undefined), for which, in test [7], the compound was called inactive. Further, in [6], the Potency is 9.77 µM (active). Besides, in test [4], the Potency result is “inactive”.
For `CNc1nc(Nc2cnn([C@H]3CCN(C4COC4)C[C@@H]3F)c2Cl)ncc1C(F)(F)F`, the Potency result in [1] and in test [2] was “inactive” throughout. Further, the Potency in test [6] is 2.68 µM (active).
`CCc1cc2c(=O)c(-c3nc4ccccc4s3)coc2c(CN2CCCCC2)c1O`: the Potency result in test [1] and in test [4] was “inactive” throughout. Besides, the Potency in test [6] was 0.12 µM (active).
`O=C1CC(c2ccc([N+](=O)[O-])cc2)=NN1c1ccccc1`: the Potency entry in test [1] and in test [4] was “inactive” each time. In addition, the Potency in [6] is 13.5 µM (active).
Consider `COCCN(C)Cc1ccc2nc3sc(C(=O)N(C)C4CCCCC4)cn3c2c1`, for which the Potency entry in test [1], in [2], in test [4] and in test [5] was “inactive” in each case.
On to `O=C(O)c1cc(=O)c2c3nc4ccccc4oc-3cc(=O)c2[nH]1`, for which the Potency was 1.9 µM (active) in test [1] and 26.8 µM (active) in test [6].
With `COC(=O)C1=C(C)NC(C)=C(C(=O)OCCCN2CCC(c3ccccc3)(c3ccccc3)CC2)[C@H]1c1cccc([N+](=O)[O-])c1`, the Potency in test [8] was 39.8 µM (active) and 44.7 µM (active); in [10] it was 25.1 µM (active) and 28.2 µM (active). Moreover, in test [9], the result was inactive.
For `Cc1c(C)c2c(c(C)c1O)CC[C@@](C)(CCC[C@H](C)CCC[C@H](C)CCCC(C)C)O2`, the Potency result in test [1] and in test [6] was “inactive” throughout.
Regarding `COc1ccc([C@@H]2N[C@H](C(=O)O)Cc3c2[nH]c2ccccc32)cc1CN1CCN(c2ccccc2F)CC1`, in [1], the Potency is 13.5 µM (active). Moreover, the Potency result in test [6] and in test [4] was “inactive” throughout.
For `OCC(S)CS` (centres undefined), the Potency was 16.9 µM (active) in [1] and 2.68 µM (active) in [6].
As for `NS(=O)(=O)OC[C@@H]1C[C@@H](n2ccc3c(N[C@H]4CCc5ccccc54)ncnc32)C[C@@H]1O`, the Potency entry in test [1] is “inactive and 8.49 µM (active)”; in test [6], 21.3 µM (active); in test [4], 325 nM (active) and 409 nM (active) and 525 nM (active).
`C[C@@H]1[C@H](O)[C@@H](C)/C=C/C=C\C=C\C=C\C=C\C=C\C=C\[C@H](O[C@@H]2O[C@H](C)[C@@H](O)[C@H](N)[C@@H]2O)C[C@@H]2O[C@](O)(C[C@@H](O)C[C@@H](O)[C@H](O)CC[C@@H](O)C[C@@H](O)CC(=O)O[C@H]1C)C[C@H](O)[C@H]2C(=O)O` (stereo in doubt): the Potency result in test [1] and in test [6] was “inactive” throughout.
As to `O=C(Nc1ccc(Br)cc1)c1cc(Br)c(Br)s1`, the Potency is 9.52 µM (active) in [1] and 21.3 µM (active) in test [6].
For `O=C(C1CC1)N1CC[C@@H](Cc2n[nH]c(=O)n2-c2ccc(-c3ccc4occc4c3)cc2)C1`, the Potency in [1] was 13.5 µM (active); in [2] it was 6.74 µM (active); in test [6], 6.74 µM (active); in test [4] it was “inactive and 16.6 µM (active)”; in test [5], “inactive and 18.6 µM (active)”.
Regarding `Clc1cc(Cl)c(OCC#CI)cc1Cl`, the Potency was 0.674 µM (active) in test [1] and 6.01 µM (active) in test [6].
Taken in the same sequence, the figures for `COC(=O)CCC(=O)CN` were “inactive” and “inactive”.
In the case of `c1nc(NC2CCCCCC2)c2cc(CNC[C@H]3CCCO3)sc2n1`, the Potency in [1] was 19 µM (active).
For the compound `Nc1c(N=Nc2ccc(-c3ccc(N=Nc4cc(S(=O)(=O)O)c5ccccc5c4N)cc3)cc2)cc(S(=O)(=O)O)c2ccccc12`, the Potency in test [1] is 7.56 µM (active).
Consider `CCCCCCCC(=O)O`, for which the Potency entry in test [1] and in test [6] was “inactive” throughout.
Turning to `O=C(O)[C@H]1CCCC[C@H]1C(=O)N1CCc2ccccc2[C@H]1CN1C(=O)c2ccccc2C1=O`, the Potency result in [1] was “inactive”.
For the compound `COc1cccc2c1CCC[C@H]2CN(C)CCc1ccc2ccoc2c1`, the results for the Potency in [1] and in [6] were 0.0535 µM (active) and 0.425 µM (active), respectively.
Taken in the same sequence, the figures for `CCCCC(C)(O)C/C=C/[C@H]1[C@H](O)CC(=O)[C@@H]1CCCCCCC(=O)OC` (some centres undefined) were 10.7 µM (active) and 2.68 µM (active).
As to `N#Cc1ccc2[nH]c(O)c(-c3ccc(CN4CCOCC4)cn3)c2c1`, the Potency in test [1] is 12 µM (active) and 6.74 µM (active); in test [6] it was “inactive and 16.9 µM (active)”.
